Laboratory results reported in PubChem BioAssay (NCI).
Compounds without any hit were thinned out: in the full panel of roughly 79,000, 15% have a hit. Rule as the data show it: active = growth inhibition above about 70%; inactive = the rest.

Key:
[1] = NCI Yeast Anticancer Drug Screen. Data for the rad50 strain (AID 155);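 also: 0% = growth of vehicle-only cultures of the same strain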; conditions: S. cerevisiae rad50 strain growth inhibition; at 50.0 µM; stronger effect = higher value
Method in brief: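 Yeast carrying a defined DNA repair defect were exposed to test compounds, and growth was compared with vehicle-treated controls to give percent inhibition.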

[2] = NCI Yeast Anticancer Drug Screen. Data for the mec2-1 strain (AID 157); conditions: S. cerevisiae mec2-1 strain, at 50.0 µM, stronger effect = higher value
Method in brief: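 Compounds were applied to mec2-1 yeast cells. Their growth was then compared with that of vehicle-treated cultures to give growth inhibition.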

[3] = NCI Yeast Anticancer Drug Screen. Data for the sgs1 mgt1 strain (AID 161);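 also: 0% = growth of cultures given vehicle only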; conditions: S. cerevisiae sgs1 mgt1 strain, at 50.0 µM, stronger effect = higher value
Method in brief: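 Yeast cells carrying a defined DNA-repair defect were exposed to test compounds. Growth inhibition was measured relative to vehicle-treated controls.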

[4] = NCI Yeast Anticancer Drug Screen. Data for the cln2 rad14 strain (AID 165);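 also: 0% = growth equal to vehicle treated cultures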; conditions: S. cerevisiae cln2 rad14 strain, at 50.0 µM, stronger effect = higher value
Method in brief: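 Strain: cln2 rad14 yeast, altered in cell cycle control and DNA damage repair. Read-out: growth inhibition vs vehicle.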

[5] = NCI Yeast Anticancer Drug Screen. Data for the bub3 strain (AID 167); conditions: S. cerevisiae bub3 mutant strain, at 50.0 µM, stronger effect = higher value
Method in brief: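 Compounds were applied to a genetically altered yeast strain carrying a cell-cycle control defect. Growth inhibition was scored against vehicle-treated controls.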

[6] = NCI Yeast Anticancer Drug Screen. Data for the mlh1 rad18 strain (AID 175); conditions: S. cerevisiae mlh1 rad18 strain growth inhibition; at 50.0 µM; stronger effect = higher value
Method in brief: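 A repair-deficient yeast strain is exposed to test compound, and growth is scored relative to vehicle-treated controls.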

Measured: growth inhibition

CCCCc1ccc(-n2c(C)nc3[nH]cc(C)c3c2=N)cc1
inactive: [1] -1.35% | [2] -10.9% | [3] -3.5% | [4] -1.75% | [5] -2.5% | [6] -3.75%

C[n+]1cc(-c2ccccc2)cc(-c2ccccc2)c1
inactive: [1] 0.85% | [2] -3.35% | [3] -1.55% | [4] -29.8% | [5] -3.45% | [6] 6.85%

COc1cccc2cc[nH]c12
inactive: [1] 0.2% | [2] 11.2% | [3] -9.2% | [4] 10.8% | [5] 7.7% | [6] 8.6%

C=C1COC(/C=C(\C)CC/C=C(\C)CCl)C1 (centres undefined)
inactive: [1] -7.4% | [2] -20.2% | [3] -18.6% | [4] 28.1% | [5] -17.1% | [6] -1.7%

CCCCOC(=O)C(=O)OCCCC
inactive: [1] 13.7% | [2] -2.9% | [3] 3.75% | [4] 14.8% | [5] 21.1% | [6] 17.2%

FC(F)(F)C(F)(F)C(F)(F)c1n[nH]c(C(F)(F)C(F)(F)C(F)(F)F)n1
inactive: [1] 12.8% | [2] 15.1% | [3] 33.4% | [4] 2.95% | [5] 18.5% | [6] -0.1%

CC1CCC(C(C)C)/C(=N\O)C1 (centres undefined)
inactive: [1] 4.8% | [2] -19.4% | [3] -11.9% | [4] -7.7% | [5] -6.4% | [6] 2.05%

N#CC(NC12CC3CC(CC(C3)C1)C2)c1ccccc1C(F)(F)F (centres undefined)
inactive: [1] -18.6% | [2] 7.3% | [3] -30.9% | [4] 10.4% | [5] -30.1% | [6] -12.9%

Nc1cc(Cl)ccc1N1C(=O)C=CC1=O
inactive: [1] -26.6% | [2] -14.8% | [3] 1.25% | [4] -6.25% | [5] -9.1% | [6] 18.6%

Cc1c(COC(=O)NC(C)C)c(COC(=O)NC(C)C)c(-c2ccccc2)n1-c1ccccc1
inactive: [1] -16% | [2] -1.95% | [3] 13.8% | [4] -8.1% | [5] -14.1% | [6] 64.2%

CN(C)CCCN1c2ccccc2Sc2cnccc21
inactive: [1] 7.6% | [2] -8.2% | [3] -0.2% | [4] -0.05% | [5] -1.45% | [6] 15.3%

CC(=O)c1c(O)c(Nc2ccccc2)cc2nc3ccccc3nc12
inactive: [1] -4.45% | [2] 3.95% | [3] -0.4% | [4] -10.3% | [5] -8.75% | [6] -23.3%

O=C(Cc1cc[n+]([O-])cc1)C(=O)Nc1cc(Cl)c(Cl)cc1Cl
inactive: [1] -27.4% | [2] -11.9% | [3] -21.5% | [4] -17.1% | [5] -17.8% | [6] -20.1%

CSc1nc(NC2OC(COC(C)=O)C(OC(C)=O)C(OC(C)=O)C2OC(C)=O)c(-c2csc(N)n2)c(=O)n1C (centres undefined)
inactive: [1] -6.8% | [2] -38% | [3] -22.4% | [4] 10.2% | [5] -8.15% | [6] 13.3%

N#C/C(=C\NC(=S)Nc1ccccc1Cl)C(=O)c1ccc2ccccc2c1
inactive: [1] -24.4% | [2] -18% | [3] 0.7% | [4] 13.3% | [5] -35.6% | [6] -28.8%

Cc1sc2nc3n(c(=O)c2c1C)N=C(c1ccccc1)CS3
inactive: [1] -29.4% | [2] -11.8% | [3] -33.3% | [4] 11.1% | [5] -31.4% | [6] -17.2%

COc1cc(NCCC2CCCCN2C)c2ncccc2c1 (centres undefined)
inactive: [1] -3.9% | [2] -22.4% | [3] 8.55% | [4] 1.8% | [5] 13.6% | [6] 22.1%

O=[N+]([O-])c1ccc2c(c1)Cc1cc(N(CBr)CBr)ccc1-2
inactive: [1] 6.35% | [2] 5.8% | [3] -1.4% | [4] -21.7% | [5] -7.55% | [6] 18.9%

C[N+]1(C)CCC[N+](C)(C)CC1
inactive: [1] -15.9% | [2] -7.75% | [3] 3.9% | [4] 16.2% | [5] 20.9% | [6] 6.4%

NNc1nnc(NN)c2ccccc12
inactive: [1] 1.75% | [2] -2.05% | [3] 0.8% | [4] 3.65% | [5] 4.45% | [6] 4.7%

CC1=NN(c2nc(N)nc(CCl)n2)CC1
inactive: [1] 11.1% | [2] 6.35% | [3] 8.15% | [4] 21.9% | [5] 11.5% | [6] -29.2%

CC12CC3C(CC1SCC(=O)O2)C3(C)C (centres undefined)
inactive: [1] -27.2% | [2] -1.1% | [3] -44.8% | [4] 1.4% | [5] -25.1% | [6] -26.2%

CCC(=O)c1ccc([N+](=O)[O-])cc1
inactive: [1] -14.2% | [2] -18.2% | [3] -24.7% | [4] -59.4% | [5] 1.95% | [6] -10.2%

CC1(C)OC(CP(=O)(c2ccccc2)c2ccccc2)C(CP(=O)(c2ccccc2)c2ccccc2)O1 (centres undefined)
inactive: [1] 23.1% | [2] 13.1% | [3] 15.4% | [4] 18.2% | [5] -2.2% | [6] 13.2%

CC(=O)Oc1ccc2c(=O)c(C(C)=O)coc2c1
inactive: [1] 7.45% | [2] -11.3% | [3] -3.15% | [4] 14.4% | [5] 4.2% | [6] 14.7%

O=C(O)CC(/C=C\C(=O)C(=O)O)=C\O
inactive: [1] -6.6% | [2] -6.4% | [3] -11.6% | [4] 3.6% | [5] 4.15% | [6] -10.2%

O=C(OCC1OC(n2cnc3c(Cl)ncnc32)C(OC(=O)c2ccccc2)C1OC(=O)c1ccccc1)c1ccccc1 (centres undefined)
inactive: [1] -16.6% | [2] -21.2% | [3] -13.2% | [4] 5.6% | [5] -12.8% | [6] -13.3%

CSCCC(O)C(=O)O (centres undefined)
inactive: [1] 21.8% | [2] -7.4% | [3] 19.5% | [4] 28.2% | [5] -2.55% | [6] 17%

Cc1nccc2c3ccccc3n(S(=O)(=O)O)c12
inactive: [1] -4.7% | [2] 26.1% | [3] 11.4% | [4] 55% | [5] -5.95% | [6] 9%

CC(C)CCCC(C)C1CCC2C1CCC1C2CCC2(C)CCC(=O)CCC12C (centres undefined)
inactive: [1] 24.8% | [2] -2.85% | [3] -2.55% | [4] -17.8% | [5] 1.6% | [6] -4%

CCC1C2C=CC(CC2)N1S(=O)(=O)c1ccc(C)cc1 (centres undefined)
inactive: [1] -0.7% | [2] -9.1% | [3] 10.8% | [4] 30% | [5] 13.2% | [6] -6.05%

C[n+]1ccccc1C#N
inactive: [1] -17.2% | [2] -32.1% | [3] 0.55% | [4] 11.9% | [5] -43.4% | [6] -4.2%

S=c1[nH]ncc(SCc2ccccc2)c1SCc1ccccc1
inactive: [1] 2.95% | [2] 2.85% | [3] -8.05% | [4] -15.1% | [5] 7.1% | [6] 7.55%

O=C1OC(c2ccc3c(c2)CCCC3)=C/C1=C/c1ccc2c(c1)OCO2
inactive: [1] -13.4% | [2] 4% | [3] 14.1% | [4] -25.1% | [5] 2.9% | [6] -15.9%

CN(C)CC1CCc2c(n(C)c3ccccc23)C1=O (centres undefined)
inactive: [1] -2.55% | [2] -2.85% | [3] 5.2% | [4] -51.8% | [5] -4.35% | [6] 10.6%

CC(C)(C)C(=O)Oc1ccc[nH]c1=O
inactive: [1] 23.4% | [2] -13.9% | [3] 2.35% | [4] -27.6% | [5] -13.7% | [6] -2.1%

O=C(O)Cc1nc(Cl)ccc1Cl
inactive: [1] 16.1% | [2] -7.2% | [3] -0.3% | [4] -15.2% | [5] -1.25% | [6] -1.1%

O=C(N=c1nc(NC(=O)c2ccccc2)ss1)c1ccccc1
inactive: [1] -0.25% | [2] 7.7% | [3] -2.8% | [4] -42.2% | [5] -17.1% | [6] 13.2%

Cc1cccc(C)c1NC(=O)C(=O)CC(=O)c1sc(Nc2c(C)cccc2C)nc1C
inactive: [1] 12.1% | [2] -10.9% | [3] 26.2% | [4] -22.9% | [5] 16.6% | [6] 16.9%
